# Source: PubChem BioAssay (Tox21)
# Results filed as inconclusive are left out. A call without a number means that no potency is given here. Calls of active or inactive are those of the source. Unless noted, calls come from the whole dose curve; as a rule, active = well fitted curve in the direction sought with a large enough effect in the repeat runs; inconclusive = weak or mixed curves; inactive = no such curve, though single readings can be large; an effect the other way counts as inactive or inconclusive.
# How the values were obtained:
# [1] = qHTS assay to identify small molecule antagonists of the estrogen receptor alpha (ER-alpha) signaling pathway using the BG1 cell line in the presence of 0.1 nM 17-beta-estradiol - cell viability counter screen (AID 1259241); note: nearly all actives have a fitted effect of over 40% in size
# Outline: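 Measures cytotoxicity alongside the ER-alpha antagonist readout: VM7Luc4E2 cells, charcoal-stripped serum, 0.1 nM 17beta-estradiol final, 22 hr compound incubation at 37C, CellTiter-Fluor fluorescence.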
# [2] = qHTS assay to identify small molecule antagonists of the androgen receptor (AR) signaling pathway using the MDA cell line in the presence of 0.5 nM R1881 - cell viability counter screen (AID 1259242); note: nearly all actives have a fitted effect of over 45% in size
# Outline: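 MDA-kb2 cells (MMTV-luciferase, AR/GR responsive) were treated with compounds plus 0.5 nM R1881 (final) for 16 hr at 37C, 0% CO2. Viability was then read in the same wells as live-cell protease fluorescence (CellTiter-Fluor, 30 min).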
# [3] = target: Estrogen receptor (Homo sapiens) (UniProt P03372); experiment: qHTS assay to identify small molecule antagonists of the estrogen receptor alpha (ER-alpha) signaling pathway using the BG1 cell line in the presence of 0.1 nM 17-beta-estradiol (AID 1259244); note: nearly all actives have a fitted effect of over 50% in size
# Chain of Estrogen receptor (Homo sapiens) (P03372 whole entry, looked up): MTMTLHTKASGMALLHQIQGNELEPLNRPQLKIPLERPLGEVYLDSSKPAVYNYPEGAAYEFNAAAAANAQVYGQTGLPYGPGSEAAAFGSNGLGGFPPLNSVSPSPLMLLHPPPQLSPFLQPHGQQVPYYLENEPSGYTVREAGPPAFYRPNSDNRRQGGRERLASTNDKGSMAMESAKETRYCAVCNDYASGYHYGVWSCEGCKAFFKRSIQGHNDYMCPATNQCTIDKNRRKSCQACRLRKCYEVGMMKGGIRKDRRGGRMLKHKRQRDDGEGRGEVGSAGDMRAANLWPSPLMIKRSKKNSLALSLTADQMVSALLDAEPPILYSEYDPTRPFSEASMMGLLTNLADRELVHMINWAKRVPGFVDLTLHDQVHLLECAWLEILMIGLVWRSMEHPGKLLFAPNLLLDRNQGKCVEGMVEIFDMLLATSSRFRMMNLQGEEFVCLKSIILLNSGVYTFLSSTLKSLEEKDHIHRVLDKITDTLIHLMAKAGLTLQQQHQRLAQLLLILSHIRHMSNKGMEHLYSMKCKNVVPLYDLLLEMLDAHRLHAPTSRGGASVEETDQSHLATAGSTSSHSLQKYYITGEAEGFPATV
# Outline: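 VM7Luc4E2 cells (endogenous full-length ER-alpha, 4×ERE-luciferase), kept 5 days in phenol red-free, charcoal-stripped FBS medium; 4,000 cells/well. Compounds added with 0.1 nM (final) 17beta-estradiol, 22 hr at 37C; luminescence read with ONE-Glo after 30 min.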
# [4] = qHTS assay to identify small molecule HDAC inhibitors (AID 1259364); note: nearly all actives have a fitted effect of over 45% in size; note: potency is the fitted concentration of half-maximal effect
# Outline: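 Wild-type HCT-116 cells, plated overnight at 37 C, exposed to compounds 2 hr at 37 C; luminogenic HDAC-Glo substrate then added 30 min at room temperature. Luminescence reports relative endogenous class I/II HDAC activity.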
# [5] = qHTS assay to identify small molecule HDAC inhibitors - cell viability counter screen (AID 1259365); note: series mostly up to about 92 µM; nearly all actives have a fitted effect of over 50% in size
# Outline: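 Following a 2hr exposure of overnight-plated wild-type HCT-116 cells to DMSO-delivered compounds, CellTiter-Glo was added and luminescence recorded after 30min at room temperature.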
# [6] = qHTS assay to identify small molecule antagonists of the sonic hedgehog signaling (Shh) pathway - cell viability counter screen (AID 1259367); note: nearly all actives have a fitted effect of over 55% in size
# Outline: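 After a 4 hr settling period, 3T3 Gli1-Luc cells were treated with DMSO-dissolved chemicals and conditioned medium, kept 24 hr at 37C in 5% CO2, and assayed for viability by CellTiter-Fluor fluorescence following 1 hr reagent incubation.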
# [7] = qHTS assay to identify small molecule agonists of the sonic hedgehog signaling (Shh) pathway - cell viability counter screen (AID 1259366); note: nearly all actives have a fitted effect of over 50% in size
# Outline: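 After a 4hr attachment at 37C, NIH/3T3 cells bearing an integrated Gli1-driven luciferase reporter were dosed with compounds. Treatment lasted 24hr, with the final hour including CellTiter-Fluor for a fluorescence viability measurement.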
# [8] = qHTS assay to identify small molecule agonists of the sonic hedgehog signaling (Shh) pathway (AID 1259368; calls by dose curve;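 note: NIH/3T3-derived 3T3Gli1-Luc cells carrying a stable Gli1-driven firefly luciferase reporter; series mostly up to about 92 µM; nearly all actives have a fitted effect of over 15% in size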)
# Outline: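 NIH/3T3-derived 3T3Gli1-Luc cells with stably integrated Gli1-driven firefly luciferase, 2,000 cells/well, compounds added after 4 hr. Incubated 24 hr at 37C, 5% CO2; luminescence read after 30 min with luciferase reagent at room temperature.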
Compound,Potency [1],Potency [2],Potency [3],Potency [4],Potency [5],Potency [6],Potency [7],Potency [8]
CCOC(=O)c1ccccc1C(=C1C=C(Br)C(=O)C(Br)=C1)c1cc(Br)c(O)c(Br)c1,inactive,inactive,inactive,inactive,inactive,inactive,,
CN(C)CCC=C1c2ccccc2C=Cc2ccccc21,inactive,inactive,inactive,inactive,inactive,inactive,inactive,inactive
Cc1cc(C)c(N)cc1C,inactive,inactive,inactive,inactive,inactive,inactive,inactive,inactive
CC(=O)c1cc2ccccc2s1,inactive,inactive,inactive,inactive,inactive,inactive,inactive,inactive
Cc1ccccc1N=C(N)Nc1ccccc1C,inactive,inactive,inactive,inactive,inactive,,inactive,inactive
O=c1[nH]c2ccc(Cl)cc2o1,inactive,inactive,inactive,inactive,inactive,inactive,inactive,inactive
C=CC(C)(CCC=C(C)C)OC(=O)CC(C)C (stereo unspecified),inactive,inactive,inactive,inactive,inactive,inactive,inactive,inactive
FC(F)(F)c1ccccc1Cl,inactive,inactive,inactive,inactive,inactive,inactive,inactive,inactive
CC(C)=CC(=O)C=C(C)C,inactive,inactive,inactive,inactive,inactive,inactive,inactive,inactive
O=C(O)CCCCCCCCCCCBr,inactive,inactive,inactive,24.4 µM (active),inactive,inactive,inactive,inactive
OCCOCC#CCOCCO,inactive,inactive,inactive,inactive,inactive,inactive,inactive,inactive
O=C(O)C[C@H](NC(=O)OCc1ccccc1)C(=O)O,inactive,inactive,inactive,inactive,inactive,inactive,inactive,inactive
CC(C)(C)C(=O)C(=O)O,inactive,inactive,inactive,inactive,inactive,inactive,inactive,inactive
